From the supplement of paper PMC9897528

Each molecule was assayed on Scedosporium aurantiacum CBS 136046 (assay: growth inhibition relative to DMSO control (OD600); higher = more antifungal activity, active = 80 or more; extreme values may be limits of the assay). Conditions: 5 µM; 72 h; 37 °C.
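Further: conidia screened in RPMI 1640 medium under 5% CO2, growth read by spectrophotometer, medium with 0.5% DMSO serving as the untreated reference.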

Growth inhibition, inactive:
CCCCOC(=O)Nc1cc2nc(C3CCCCC3)[nH]c2cc1N(CC)CC 39.7%, CN(C)CCNC(=O)c1cccc2cccnc12 2.13%, O=C(NCCN1CCCCC1)c1cccc(C(F)(F)F)c1 10.1%, CCc1cc(O)c(Oc2ccc(C(N)=O)cc2F)cc1F 29.4%, CCCCCCCCC(CP(=O)(O)C(C)N)C(=O)O (stereo not drawn) 6.14%, Cc1nc(-c2ccc(C3N(C)c4ccc(F)cc4C(=O)N3c3ccccc3)s2)cs1 (stereo not drawn) 15%, COc1ccc2c(c1)cc(CNC(=O)c1cc3ccccc3o1)n2CC(=O)O 17.7%, CCn1cc(C(=O)O)c(=O)c2cc(F)c(N3CCNC(C)C3)c(F)c21 (stereo not drawn) 4.34%, Cc1ccc(C)c(OCCCCCCN2C[C@H](O)[C@@H](O)[C@H](O)[C@H]2CO)c1 15.9%, NC[C@H]1O[C@H](O[C@H]2[C@H](O)[C@@H](O[C@H]3O[C@H](CO)[C@@H](O)[C@H](N)[C@H]3O)[C@H](N)C[C@@H]2N)[C@H](N)C[C@@H]1O 15.5%, O=[N+]([O-])/C(Br)=C/c1ccc(Br)o1 0.879%, Cc1nc2ccc(Cl)cc2c(-c2ccccc2)c1CC(=O)O 14.2%, CC[C@@]1(O)C(=O)OCc2c1cc1n(c2=O)Cc2cc3c(CN(C)C)c(O)ccc3nc2-1 21.5%, O=S(=O)(Nc1ccc(O)cc1)c1cccc2cccnc12 13.2%, CN(O)C(=O)c1cc2c(CN3CCC[C@H]3C(N)=O)cn(Cc3ccc(F)cc3)c2cn1 1.58%, Nc1cc(-c2nc3ccccc3[nH]2)n[nH]c1=O 1.56%, O=C1CCC(N2C(=O)c3ccccc3C2=O)C(=O)N1 (stereo not drawn) 22.9%, CC(C)N(c1cc(-c2ccccc2)sc1C(=O)O)C(=O)[C@H]1CC[C@H](C)CC1 16.1%, O=C(NCc1ccc(F)cc1)c1c(O)c2ncccc2[nH]c1=O 2.42%, CCC[C@H](NC(=O)[C@@H]1[C@H]2CCC[C@H]2CN1C(=O)[C@@H](NC(=O)[C@@H](NC(=O)c1cnccn1)C1CCCCC1)C(C)(C)C)C(=O)C(=O)NC1CC1 4.34%, Nc1cnn(C2OC(CO)C(O)C2O)c(=O)n1 (stereo not drawn) 8.41%, CCOc1noc2cc(OCCC3CCN(c4ccc(C)nn4)CC3)ccc12 37.3%, CC1(C)[C@H](C(=O)O)N2C(=O)C[C@H]2S1(=O)=O 0%, O=C(N[C@H](Cc1cccc2ccccc12)C(=O)NCCc1c[nH]cn1)C1Cc2ccccc2C1 2.31%, CN(C)CCCOc1ccc(-c2ccc3ncc4c(c3c2)n(C2CCOCC2)c(=O)n4C)cn1 3.43%, Nc1nc(O)c2ncn([C@@H]3O[C@H](CO)[C@@H](O)[C@H]3F)c2n1 17.4%, O=C(Nc1ccccc1)N(Cc1cc(Br)ccc1O)c1ccc(F)cc1 40.7%, CN(Cc1ccc(C(C)(C)C)cc1)Cc1cccc2ccccc12 37.7%, CC[C@@]1(O)C(=O)OCc2c1cc1n(c2=O)Cc2cc3c([N+](=O)[O-])cccc3nc2-1 22.2%, C=C[C@]1(C)C[C@@H](OC(=O)CS[C@@H]2C[C@H]3CC[C@@H](C2)N3C)[C@]2(C)[C@H](C)CC[C@]3(CCC(=O)[C@H]32)[C@@H](C)[C@@H]1O 35.7%, C=C(C)[C@@H]1CC[C@]2(C(=O)O)CC[C@]3(C)[C@H](CC[C@@H]4[C@@]5(C)CC[C@H](O)C(C)(C)[C@@H]5CC[C@]43C)[C@@H]12 1.06%, N=C(N)c1ccc(COc2ccc(Cl)cc2)cc1 19.9%, CCOC(=O)Nc1cc(NC(C)CC(C)CN(CC)CC)c2nc(-c3ccccc3)c(-c3ccccc3)nc2n1 (stereo not drawn) 36.4%, Nc1nc(F)nc2c1ncn2[C@H]1O[C@@H](CO)[C@H](O)[C@@H]1O 33.8%, CC1CN(c2ncnc3c2c(-c2ccccc2)cn3-c2ccc(F)cc2)CC(C)O1 (stereo not drawn) 20.4%, CC(=O)Oc1ccccc1C(=O)Nc1ncc([N+](=O)[O-])s1 12.7%, N#CCN1C(=O)COc2cc(F)c(N3C(=O)c4ccccc4C3=O)cc21 0%, CCc1oc2ccccc2c1C(=O)c1ccc(O)cc1 35.1%
